# Reference: the supplement of paper PMC11417369
# ± gives the standard deviation of the averaged measurements. The full ranking holds about 25,000 sequences; the median of “ln(normalized median fluorescence intensity)” is about 10, and the highest 2% start at about 12. This is one part of a sample in which the highest values are shown more often than they occur.
# Tested on: PfAP2-G AP2 domain (GST-tagged)
# Assay: gcPBM binding intensity (ln(normalized median fluorescence intensity)); higher = stronger DNA binding
# In short: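 Binding intensity is the highest Masliner-normalised natural-log median intensity over replicate spots in either probe orientation. To obtain it, GST-tagged P. falciparum DNA-binding domains made in E. coli were incubated for 1 h on an Agilent 4 × 180k array of primer-extended double-stranded 36-bp intergenic genomic probes plus negative controls. Detection used Alexa488 anti-GST antibody with scanning at 488 nm.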
row,Sequence,gcPBM binding intensity (ln)
1,TCTTTAAATTTCTCAACACACAGTTATAAAAAATAA [CACACA_site2856],9.8 ± 0.085
2,TTCTTTTTAAATTACACACACATATAAATATGTATA [CACACA_site7618],10.04 ± 0.071
3,AATGAATAAATAAACACACACACATATATAAATATG [CACACA_site6160],10.05 ± 0.014
4,ACAAAATTTACAAAATGTACAAAGTATGTGTTTTAT [XGTACX_site6462],10.7 ± 0.36
5,TCTATTAATTAATATACACACATTAGATATAAATAT [CACACA_site7241],9.945 ± 0.092
6,ATAATTATCATAGGATGTACATATTTATTTTGTATA [XGTACX_site7797],11.2 ± 0.67
7,AATGTAAAATATAAATGTACATATATATATATATAT [XGTACX_site5071],11 ± 0.45
8,TTTTATTATTTGTCTTGTACTCATTGTAAGAGTATG [XGTACX_site1538],11.4 ± 0.91
9,TTTTTTCTTTTTATGTGTACTTATTTTATTTAATAA [XGTACX_site1080],11.7 ± 1.1
10,TATATATACATACGTACACACAAATATTAAAATATA [CACACA_site1951],11.5 ± 1.1
11,ATAACCACATAAAATATAATTATATATATATATATA [CACACA_negctrl_site603],9.87 ± 0.26
12,TCCTCGCGTAATACTTTTCAAATAAAAAAAATAAAA [TGCATGCA_negctrl_site403],10.5 ± 0.48
13,GTGAAATTATTTCCGTGTACACATAAATATATATTT [XGTACX_site3989],11.8 ± 0.99
14,AAAAAAAAAAAAAGTAGTACATAATATGTTCCTCCT [XGTACX_site8356],11.6 ± 1
15,AATTAAAAAAAATACACACACACATACACATATATA [CACACA_site3298],10.2 ± 0.22
16,AAATAATTAAAAAAAAGTACACATGTGACTACATAT [XGTACX_site8767],11.4 ± 0.71
17,ATATGTTACTTTACATAAAGAAGAAGAAGAAGAAAA [CACACA_negctrl_site985],9.805 ± 0.064
18,AACACCAATTCATATGCACACACATCTGCATATTAT [CACACA_site8523],10.12 ± 0.078
19,ACTGTAAAAGGATTTACACACATATTTACATTTACA [CACACA_site519],10.01 ± 0.021
20,TATATATAATATAGTGCATGTAAAAAATAAACCATG [TGCATGCA_site932],10.2 ± 0.16
21,TAATATAGTATAGTATGTACATATAATTAGAATATT [XGTACX_site4053],11.3 ± 0.77
22,TTAAAAAAAAAAAAAAGTACATAAGTATATATAATA [XGTACX_site4295],11.7 ± 1
23,ACGGATTAAAAAATGTGTACGCACAAAAAAAAAAAT [XGTACX_site8259],11.7 ± 0.97

row,Sequence,gcPBM binding intensity (ln)
1,AAAAAAATAATAAAATGTACAAATAAACACATAAAG [XGTACX_site5102],10.8 ± 0.39
2,TCATAGTATAAACACACACACACACCCATATATATA [CACACA_site8512],10.2 ± 0.3
3,AAAAAAAAAAAATGTGCACACGCGTACAGACAAAAA [CACACA_site2005],11.8 ± 0.99
4,ATAAAAATAAACATACGTACTTACACGAATATACAT [XGTACX_site5989],11.1 ± 0.65
5,AACAATTTTTAAAGGTGTACAATATGTATATAAGAA [XGTACX_site254],11.6 ± 0.93
6,TTATATTTAGTATATGCACACTTTATGTTTGTTATT [CACACA_site5163],9.955 ± 0.035
7,ATATTGTGTTATAAATGTACACAATTTCCTTTCATA [XGTACX_site7481],11.3 ± 0.79
8,ATTTATTTTCTGTGTACACATATGTTGGGTATTTTA [CACACA_site5902],11.7 ± 0.96
9,ATCATAAAAGTATACACACATACATACATATGTACA [CACACA_site2641],10.8 ± 0.45
10,TAAAAAATAAATATATGTACGCAATAAATGTGTTAA [XGTACX_site4043],11.6 ± 1.1
11,AGTATACTCGGACACACACACACATATATATATATA [CACACA_site5031],11.1 ± 0.51
12,AAATTTAGTAAAAAATGTACGTAAAATGTAAAATAT [XGTACX_site1314],11.5 ± 0.73
13,ATGCGTTTAGCAAAAAGTACATATATATATAATATT [XGTACX_site1928],11.2 ± 0.73
14,ATTATAACACCTCCCCCCCTTTTTTTATGAAGACCA [CACACA_negctrl_site1043],11.8 ± 0.86
15,TACAAATTTATATAAAGTACAAAAAATAATAAAAAT [XGTACX_site7355],11.1 ± 0.57
16,ATATTTATACATAAATGTACTTTTATATATTTAATA [XGTACX_site3020],11.1 ± 0.8
17,AAAAGAACAATGAAGTGTACTAATAATTATTTATGT [XGTACX_site6649],11.3 ± 0.79
18,AATGTGCCCACGCGTACACACAAAAAAAGAAAAAAA [CACACA_site2003],11.7 ± 1.1
19,AATTGTACGTAGGGGTATAAAAGCTTAAAAATGGGG [CACACA_negctrl_site1392],11.6 ± 0.91
20,CTTAAAATGATAATATGTACACATAAATAATATATA [XGTACX_site8330],11.5 ± 0.76
21,TATTTGTGTATTTTTACACACATTAATATATTTATA [CACACA_site7562],9.9 ± 0.2
22,TTATTTATTTAGTAGTGTACTTTTTATATTTATAAT [XGTACX_site5978],11.6 ± 0.99
23,AAAAAAAAAAAATGAGCACACATAAATAAAAACAAA [CACACA_site8447],10.2 ± 0.12

row,Sequence,gcPBM binding intensity (ln)
1,AAAAAAAAAAAAAAAAGTACATATATATATTTATAT [XGTACX_site5893],11.7 ± 1
2,ACAGAAAATAAAATTTGTACATATATAGAATAAAGA [XGTACX_site3014],10.8 ± 0.39
3,TTATATTTTATTATGTGTACGTATATAATATAATAT [XGTACX_site6230],11.6 ± 0.97
4,TGCACAAAGTTATGCACACACCTAAAATTAATTTTT [CACACA_site7385],10.05 ± 0.071
5,TAACTACTAGAAAAAACACACAAAAAGTAAATATAT [CACACA_site2740],10.045 ± 0.007
6,TGTACGAGTCGTAGAGTGCAGTCTGGAGAAACGTAC [GTGCAC_site9682],11 ± 0.47
7,ATTTGTGTATATTAGAGTACATAAAATTAGAGGAAC [XGTACX_site1654],11.6 ± 0.92
8,GCTTTTAAAATAATTGGTACACATGTATAAATTCAA [XGTACX_site2327],11.1 ± 0.69
9,TAACATTAAAATAAAAGTACTTAATAATATTAAGTA [XGTACX_site5920],11.1 ± 0.87
10,ATTTATATATAATATACACACATATAATCCACATAT [CACACA_site699],10.15 ± 0.035
11,AGAGTATATATATATGCATGCATATCTCATATTTAT [TGCATGCA_site509],9.71 ± 0.13
12,ATATAAAATAAATAAGTGCAGATAAATTTATGTGAC [GTGCAC_site9504],10.25 ± 0.057
13,ATAACAAATATGATAGCATGCTACATATTACAACTT [TGCATGCA_site524],9.71 ± 0.16
14,AAGTATAAAAAAAGGCGTACAAAAAAAAAAAAAAAA [XGTACX_site7309],11.7 ± 0.9
15,ATATGTATATTTTTTTGTACGTATTTATGTGTGTGT [XGTACX_site2093],11.4 ± 0.84
16,TATTCATAATTTTAATGTACAAAATGGTTTGTAATA [XGTACX_site8493],10.6 ± 0.33
17,TAATTCTTTATTTTTCGTACGTAAAACAAAAAATAT [XGTACX_site862],11.1 ± 0.79
18,AATAAATAAAGAAGTACACACATATATATATATATA [CACACA_site4314],11.7 ± 1.1
19,ACCATACATACATACACACACACACGCATATTTATA [CACACA_site7386],10.4 ± 0.28
20,TTAAGTATTTTACGTACACACTTATAAATGTACAGG [CACACA_site6012],11.7 ± 0.93
21,TATTATGTCTAAAATAACATATTAATATATTATTTC [CACACA_negctrl_site285],9.77 ± 0.11
22,TTAAAAATGTGTGTGCGTACATAATATTTCGAAAAA [XGTACX_site8197],11.6 ± 1
23,GTCTTAAAAATTAAAACACACGTTCACTTTCATATT [CACACA_site5803],10.05 ± 0.021

row,Sequence,gcPBM binding intensity (ln)
1,TTAAAAATTATGGATACACACATATATATATATATT [CACACA_site2383],10.2 ± 0.2
2,GCAGGCTAAAAAATTACACACGAAAAAAATGAATTT [CACACA_site3417],9.86
3,TAAAAATATAAATTTTGTACGTAAAAAATGGTTCTT [XGTACX_site1506],11.5 ± 0.93
4,ATATGTACAAATTATACACACATGTACAATTATATA [CACACA_site1253],11.3 ± 0.79
5,TATACACATATATAAACACACAAAAAAAAAAAAAAA [CACACA_site7041],9.78 ± 0.53
6,AATTTTTTTTTATTGTGTACTTATTTTTTTATATTT [XGTACX_site917],11.7 ± 0.88
7,TATAATAATAATTATTGTACGATTAGGTTAATTCAT [XGTACX_site1984],11.1 ± 0.7
8,GTGTAATATATTTTTCGTACATATTATATATATATA [XGTACX_site1675],11 ± 0.69
9,AATGTGAAAACGTGTACACATTTTATTTAATTTATC [CACACA_site5966],11.6 ± 0.98
10,TTAAAAGAAAATAGGTGTACACATAATATATACATA [XGTACX_site7697],11.8 ± 1
11,ATAAAAAAATAAATAACACACAAAATTACACGAAAA [CACACA_site3620],10.01 ± 0.049
12,AAAAAAAAAACATACACACACACAAATATTTATATA [CACACA_site437],9.85 ± 0.11
13,AATTATTTTATGAAAAGTACACATTGTTTTAATTCT [XGTACX_site4506],11.4 ± 0.98
14,TATATTTTTATTGAACGTACAAAAAGTCGAAAACAG [XGTACX_site3967],11.4 ± 0.74
15,TTTATTTATTTTTAACGTACGCACACATATAAATAT [XGTACX_site4042],11.4 ± 0.72
16,AAAATTATTAAATATGTACACACGTACATTTTATAA [CACACA_site8750],11.6 ± 0.88
17,AAAATTAATGTTGGTTGTACAAAAATTAAATATGGT [XGTACX_site66],11.3 ± 0.75
18,ATTTTTTTTTTTATGTGTACATATATTTTTTTAATT [XGTACX_site7921],11.6 ± 0.97
19,AAAATATATACACAAACATGCATATAATAAATAAAT [TGCATGCA_site711],9.895 ± 0.064
20,ATATATATATATATATGTACTTATATATAATATAGA [XGTACX_site3488],11.2 ± 0.79
21,AATGAAATAAAATAAAGTACATATATGTAAAAGTAG [XGTACX_site5650],11.4 ± 0.79
